Sampled rows, rich in hits. Any-hit rate of the full collection: about 1.4%.
Akt phos inh: inhibitors of Akt phosphorylation; Neuro2A IGF-stimulated pAkt S473 HTRF, 20 min; stronger effect = lower value; activity change, % for hits at 50 µM; actives 0.32% (n = 360,000); AID 651550; in the data active means activity change below about -80%; inconclusive means mostly about -51% to -80%; further: on the % scale 0 is the no-effect control and ±100 the full control effect
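Neuro2A cells in DMEM with 0.5% FBS, overnight at 37 deg C, given compound at single 50 µM final, then IGF (6 nM final) for 20 min at 37 deg C. Lysed; phospho-Akt Ser473 by HTRF after 24 h, 665/615 ratio.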
Pin1 inhibitor: blocks the human prolyl isomerase Pin1; Potency, µM (series often up to 115 µM), inactives show at the top dose activity, negative = inhibition, actives largely listed as inhibitors; Pin1 FP peptide displacement, HiFluor488, 10 min; Q13526; actives 0.009% (n = 390,000); AID 504891; active means well fitted inhibition curve with a large enough effect in the polarisation, with a control signal flat, not every such curve was filed as active; inconclusive means small, poorly fitted or top-dose-only effect, or effect the other way, or a change in a side signal; inactive means no such curve, though single readings can be large or run the other way; the % refers to the polarisation; further: potency means the concentration at half of the fitted maximal effect; on the % scale 0 is the no-effect control and ±100 the full control effect
Target sequence (Q13526 whole entry, looked up): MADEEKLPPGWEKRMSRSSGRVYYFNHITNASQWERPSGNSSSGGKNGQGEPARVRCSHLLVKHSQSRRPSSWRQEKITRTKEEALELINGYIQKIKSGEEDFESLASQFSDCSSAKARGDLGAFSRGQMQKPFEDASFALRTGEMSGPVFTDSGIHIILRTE
A-T KAP1 phos: candidate therapy for ataxia-telangiectasia; F2112 A-T fibroblasts, KAP-1 phosphorylation AlphaLISA; neocarzinostatin DNA damage 30 min before lysis; Potency, µM (series often up to 57.5 µM), without a hit: top-dose activation, hits mostly activators; actives 0.19% (n = 320,000); AID 485349; further: potency means the concentration at half of the fitted maximal effect; % of control where 0% means no effect; nearly all actives have a fitted effect of over 45% in size
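hTERT-immortalized A-T patient fibroblasts (F2112), 500 cells/well in OPTI-MEM, 1% FBS, got compounds for 60 min, then NCS for 30 min at 37C. Lysates were then assayed for phospho-KAP-1 by AlphaLISA (anti-pKAP1 donor, anti-KAP1 acceptor beads), 6 hr at 25C.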
TrxR1 substrate: is turned over as a substrate by rat TrxR1; Potency, µM (doses to about 114 µM), without a hit: at the top dose activity change, negative = substrate turnover; O89049; AID 588456; actives 0.01% (n = 390,000); purified TrxR1 substrate turnover, NADPH consumption readout; further: potency means the concentration at half of the fitted maximal effect; on the % scale 0 is the no-effect control and ±100 the full control effect; nearly all actives have a fitted effect of over 50% in size
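Rat TrxR1, dispensed at 90 nM, was prereduced with 400 uM NADPH (final) for 5 min at ~22 deg C, then incubated with compound 15 min before 400 uM selenite. A first-read NADPH fluorescence drop versus no-compound background flagged substrates.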
N370S GC: inhibits or activates N370S mutant glucocerebrosidase; P04062; N370S GC spleen homogenate, 4MU-glucoside fluorescence; Potency, µM (top dose mostly 59.4 µM), for inactives: at the top dose activity change, negative = inhibition, hits mostly inhibitors; actives 0.092% (n = 330,000); AID 2101;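 further: potency means the concentration at half of the fitted maximal effect; 0% = full enzyme activity and -100% = no enzyme basal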
rTrxR1 inhibitor: rat TrxR1 inhibition; O89049; Potency, µM (doses to about 114 µM), for the others: at the top dose activity change, negative = inhibition, most hits filed as inhibitors; recombinant rTrxR1, NADPH fluorescence consumption, selenite substrate; actives 1% (n = 390,000); AID 588453; further: potency means the concentration at half of the fitted maximal effect; on the % scale 0 is the no-effect control and ±100 the full control effect; nearly all actives have a fitted effect of over 65% in size
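Rat TrxR1 (90 nM in the dispensed reagent) was pre-reduced with 400 uM NADPH for 5 min at room temperature, then incubated with compound for 15 min. After 400 uM selenite was added, NADPH fluorescence (Ex 340/Em 450 nm) was followed for 8 min.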
* marks the source's active call; other numbers are inactive results; i = inactive; ? = inconclusive; · = no result given; [ ] = remark or other dose. Unless noted, the call rests on the fitted dose curve; in most records, active means well fitted curve in the direction sought with a large enough effect; inconclusive means small, poorly fitted or top-dose-only effect, or another doubt; inactive means no such curve, though single readings can be large; an effect the other way counts as inactive or inconclusive.

SMILES	Akt phos inh	Pin1 inhibitor	A-T KAP1 phos	TrxR1 substrate	N370S GC	rTrxR1 inhibitor
O=C(Cc1ccc(S(=O)(=O)N2CCOCC2)s1)Nc1ccccc1N1CCCC1	i	-15.9%	1.6%	-2.0%	-2.5%	11.2µM*
O=S(=O)(NC1CCCC(NS(=O)(=O)c2c(F)cccc2F)C1)c1ccc2c(c1)OCCO2 (stereo not given)	·	30.4%	·	·	·	·
C(=C\c1ccccc1)/CN1CCN(C(c2ccccc2)c2ccccc2)CC1	i	2.8%	12.0%	9.7%[57.1 µM]	-3.6%	21.2%[57.1 µM]
CC(C)c1ccc(Nc2c(-c3ccccc3O)nc3cnccn23)cc1	·	0.4%	·	-2.9%	·	9.2%
CCCc1cc(=O)oc2c(CN3CCN(C)CC3)c(O)ccc12	i	-9.1%	7.8%	869.2%	?	79.4µM*
NC(=O)C1CCN(c2ncc(-c3cccc(N4CCCC4)c3)s2)CC1	·	6.3%	·	·	·	·
Cc1ccc(S(=O)(=O)/C=C/C#N)cc1	·	·	·	20.6%[57.1 µM]	-2.8%	0.947µM*
C=CCn1c(Sc2ncc([N+](=O)[O-])s2)n[nH]c1=O	i	-15.2%	-19.8%	11.5%[57.1 µM]	-2.6%	0.316µM*
c1cc2c(cc1C1CCCN1)OCCCO2 (stereo not given)	i	2.9%	-0.8%	3.7%	-1.6%	44.7µM*
O=C1C=CC(=Nc2ccc3c(c2)C(=O)c2ccccc2-3)O1	i	?	·	-7.8%[57.1 µM]	·	0.1%[2.29 µM]
CCOc1ccc(CCNC(=O)C2CCC(=O)N2CCc2ccccc2)cc1OCC (stereo not given)	-82.0%*	3.8%	·	5.5%[57.1 µM]	-1.6%	11.3%[57.1 µM]
COCC(=O)OCC(=O)N1N=C(c2ccc(Cl)cc2)CC1c1ccco1 (stereo not given)	i	0.3%	5.2%	4.7%[57.1 µM]	6.2%	10.9%[57.1 µM]
Cc1cccc(-n2c(O)c(C=NCCCN3CCOCC3)c3ccccc3c2=O)c1	-120.5%*	108.8%	-4.4%	5.0%[57.1 µM]	5.2%	1.2%
C=CCN1c2ccccc2C(=O)CS1(=O)=O	i	-3.1%	-3.8%	13.0%[57.1 µM]	·	11.2µM*
CC(=O)Nc1ccc(NS(=O)(=O)c2ccc(Cl)s2)cc1	i	-0.2%	-1.3%	7.3%	-5.0%	18.5%
CC1O[C@@H](O[C@H]2C(Oc3cc(O)c4c(c3)OC(c3ccc(O)cc3)CC4=O)OC(CO)C(O)C2O)C(O)C(O)C1O (stereo not given in full)	·	·	·	·	13.5%	·
CC(/C=N/NC(=O)CSc1nc2ccccc2n1C)=C\c1ccco1	i	?	-13.9%	-12.7%	3.2%	79.4µM*
CC1(C)N([O-])C(c2cccs2)=C[N+]1=O	-123.8%*	28.0%	0.1%	-4.5%	3.0%	8.2%
CCn1c(Cc2ccccc2)nnc1SCC(=O)N1CCCCC1	-105.6%*	-5.6%	6.9%	15.9%[57.1 µM]	-8.5%	14.2%[57.1 µM]
O=C(Nc1nccs1)[C@@H]1CC=C[C@@H]2CCN(C3CCCCC3)C(=O)[C@@H]21	·	·	·	-3.5%	·	?
O=C(NC1CCCCC1)NC1CCN(CC(=O)N2CCOCC2)CC1	-107.1%*	-2.1%	-0.1%	9.4%[57.1 µM]	-7.6%	20.2%[57.1 µM]
Cc1ccccc1-c1nc(CS(=O)CC(=O)NC2CCCC2)c(C)o1 (stereo not given)	·	1.9%	-11.2%	2.7%	-1.1%	26.2%
Cc1cccc(C)c1NC(=O)CN(C)S(=O)(=O)c1ccc2c(c1)n(C)c(=O)c(=O)n2C	·	-2.6%	·	5.1%	·	0.1%
c1csc(CNc2nc(-c3cccs3)nc3ccccc23)c1	i	2.0%	7.7%	8.7%[57.1 µM]	17.8µM*	21.5%[57.1 µM]
